Experimental data from PubChem BioAssay AID1159580 (chemical genetic matrix, 2015).
Where “and” joins values, the source holds several entries; their conditions need not be identical. Equal values may be shown once. In all, about 5,500 compounds went through this assay and about 2,000 (36%) were called active. Roughly 18% stayed inconclusive and do not appear here. No stated cut-off is given here; in the data, active means normalized growth mostly below about 0.91 (no sharp cut-off); inconclusive means no clear call, values can overlap the other calls; inactive means mostly above about 0.92. The list shows a part of the results.

Assay: chemical genetic growth profiling, strain panel (AID 1159580);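 further: tested at 20 µM; growth read once vehicle control cultures reached saturation at 30 °C; 1 = growth at the plate median or of vehicle wells; lower values mean less growth of the strain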
Details: growth OD
[1] = S. cerevisiae deletion strains, locus YAL013W, strain DEP1, hits give low values
[2] = S. cerevisiae deletion strains, locus YBR229C, strain ROT2, hits give low values
[3] = S. cerevisiae deletion strains, locus YDL101C, strain DUN1, hits give low values
[4] = S. cerevisiae deletion strains, locus YDR150W, strain NUM1, hits give low values
[5] = S. cerevisiae deletion strains, locus YEL061C, strain CIN8, hits give low values
[6] = S. cerevisiae deletion strains, locus YGR078C, strain PAC10, hits give low values
[7] = S. cerevisiae deletion strains, locus YHR030C, strain SLT2, hits give low values
[8] = S. cerevisiae deletion strains, locus YJR043C, strain POL32, hits give low values
[9] = S. cerevisiae deletion strains, locus YJR075W, strain HOC1, hits give low values
[10] = S. cerevisiae deletion strains, locus YLR039C, strain RIC1, hits give low values
[11] = S. cerevisiae deletion strains, locus YLR262C, strain YPT6, hits give low values
[12] = S. cerevisiae deletion strains, locus YMR263W, strain SAP30, hits give low values
[13] = S. cerevisiae deletion strains, locus YNL153C, strain GIM3, hits give low values
[14] = S. cerevisiae deletion strains, locus YNL322C, strain KRE1, hits give low values
[15] = S. cerevisiae deletion strains, locus YPL055C, strain LGE1, hits give low values
[16] = S. cerevisiae deletion strains, locus YPL241C, strain CIN2, hits give low values
[17] = S. cerevisiae strains, strain wild type, hits give low values

Measured: normalized growth

O/N=C(/CNC(c1ccccc1)(c1ccccc1)c1ccccc1)c1ccccc1
inactive: [1] 0.969 | [2] 0.977 | [3] 0.963 | [4] 0.9 | [5] 0.949 | [6] 0.987 | S. cerevisiae deletion strains, locus YHR087W, strain rtc3, hits give low values 1.01 | S. cerevisiae deletion strains, locus YJL187C, strain SWE1, hits give low values 0.97 | [8] 0.988 | [9] 1.02 | [10] 1.01 | S. cerevisiae deletion strains, locus YLR058C, strain SHM2 (second series), hits give low values 0.975 | S. cerevisiae deletion strains, locus YLR085C, strain ARP6, hits give low values 0.819 | [11] 1.02 | S. cerevisiae deletion strains, locus YML094W, strain GIM5, hits give low values 0.969 | S. cerevisiae deletion strains, locus YMR219W, strain ESC1, hits give low values 0.968 | [12] 0.999 | [13] 1.03 | S. cerevisiae deletion strains, locus YNL298W, strain CLA4 (second series), hits give low values 1 | [14] 0.985 | S. cerevisiae deletion strains, locus YNR030W, strain Alg12, hits give low values 0.976 | [15] 0.998 | [16] 0.964 | S. cerevisiae deletion strains, locus YPR135W, strain CTF4, hits give low values 0.758 | [17] 0.969
active: [7] 0.594

NCCCCNCCCN
inactive: [1] 1.01 and 0.954 | S. cerevisiae deletion strains, locus YAL040C, strain CLN3, hits give low values 0.977 | S. cerevisiae deletion strains, locus YBR021W, strain FUR4, hits give low values 1.11 | [2] 0.997 | S. cerevisiae deletion strains, locus YCL029C, strain bik1, hits give low values 0.95 | S. cerevisiae deletion strains, locus YCL061C, strain MRC1 (second series), hits give low values 0.982 | S. cerevisiae deletion strains, locus YDL035C, strain GPR1, hits give low values 1.02 | S. cerevisiae deletion strains, locus YDL074C, strain BRE1, hits give low values 0.98 | [3] 0.981 | S. cerevisiae deletion strains, locus YDL134C, strain PPH21, hits give low values 1.01 | S. cerevisiae deletion strains, locus YDL185W, strain tfp1, hits give low values 0.946 | S. cerevisiae deletion strains, locus YDL192W, strain arf1, hits give low values 0.983 | S. cerevisiae deletion strains, locus YDR101C, strain arx1, hits give low values 0.988 | [4] 0.978 and 1 | S. cerevisiae deletion strains, locus YDR162C, strain NBP2, hits give low values 0.998 | S. cerevisiae deletion strains, locus YDR318W, strain mcm21, hits give low values 0.987 | S. cerevisiae deletion strains, locus YDR363W, strain ESC2, hits give low values 0.971 | S. cerevisiae deletion strains, locus YDR388W, hits give low values 0.996 | S. cerevisiae deletion strains, locus YDR502C, strain sam2, hits give low values 1.01 | [5] 0.995 | S. cerevisiae deletion strains, locus YER002W, strain NOP16, hits give low values 0.991 | S. cerevisiae deletion strains, locus YER110C, hits give low values 0.979 | S. cerevisiae deletion strains, locus YER155C, strain BEM2, hits give low values 1.01 | S. cerevisiae deletion strains, locus YER167W, strain BCK2, hits give low values 1 | S. cerevisiae deletion strains, locus YGL078C, strain dbp3, hits give low values 0.981 | S. cerevisiae deletion strains, locus YGL086W, strain mad1, hits give low values 0.996 | S. cerevisiae deletion strains, locus YGL248W, strain PDE1, hits give low values 1 | [6] 0.972 | S. cerevisiae deletion strains, locus YGR135W, strain pre9, hits give low values 0.999 | S. cerevisiae deletion strains, locus YGR229C, strain SMI1, hits give low values 0.991 | S. cerevisiae deletion strains, locus YGR252W, strain gcn5, hits give low values 1.13 | [7] 0.985 and 0.976 | S. cerevisiae deletion strains, locus YHR079C, strain IRE1 (second series), hits give low values 0.981 | S. cerevisiae deletion strains, locus YHR079C, strain IRE1, hits give low values 0.985 | S. cerevisiae deletion strains, locus YHR094C, strain hxt1, hits give low values 0.972 | S. cerevisiae deletion strains, locus YHR129C, strain ARP1, hits give low values 0.989 | S. cerevisiae deletion strains, locus YHR200W, strain rpn10, hits give low values 0.992 | S. cerevisiae deletion strains, locus YIL066C, strain RNR3, hits give low values 0.99 | S. cerevisiae deletion strains, locus YIL073C, strain SPO22, hits give low values 0.722 | S. cerevisiae deletion strains, locus YIR030C, strain dcg1, hits give low values 0.99 | S. cerevisiae deletion strains, locus YJL095W, strain BCK1, hits give low values 0.977 and 1.02 | S. cerevisiae deletion strains, locus YJL134W, strain LCB3, hits give low values 0.995 | S. cerevisiae deletion strains, locus YJL168C, strain set2, hits give low values 0.991 | S. cerevisiae deletion strains, locus YJL187C, strain SWE1 (second series), hits give low values 0.964 | [8] 1 | S. cerevisiae deletion strains, locus YJR066W, strain TOR1, hits give low values 0.931 | [9] 0.995 and 1 | S. cerevisiae deletion strains, locus YKL009W, strain mrt4, hits give low values 0.991 | S. cerevisiae deletion strains, locus YKL068W, hits give low values 0.977 | S. cerevisiae deletion strains, locus YKL085W, strain MDH1 (second series), hits give low values 0.985 | S. cerevisiae deletion strains, locus YKL085W, strain MDH1, hits give low values 0.985 | S. cerevisiae deletion strains, locus YKL190W, strain CNB1, hits give low values 0.988 | S. cerevisiae deletion strains, locus YKR001C, strain vps1, hits give low values 0.971 | [10] 0.973 | S. cerevisiae deletion strains, locus YLR058C, strain SHM2, hits give low values 0.985 | S. cerevisiae deletion strains, locus YLR102C, strain apc9, hits give low values 0.991 | S. cerevisiae deletion strains, locus YLR113W, strain HOG1, hits give low values 1.05 | [11] 0.96 | S. cerevisiae deletion strains, locus YLR268W, strain sec22, hits give low values 0.928 | S. cerevisiae deletion strains, locus YLR330W, strain CHS5, hits give low values 0.991 | S. cerevisiae deletion strains, locus YLR342W, strain FKS1 (second series), hits give low values 1.04 | S. cerevisiae deletion strains, locus YLR371W, strain rom2, hits give low values 0.979 | S. cerevisiae deletion strains, locus YLR418C, strain cdc73, hits give low values 1.01 | S. cerevisiae deletion strains, locus YML016C, strain PPZ1, hits give low values 0.988 | S. cerevisiae deletion strains, locus YML124C, strain tub3, hits give low values 0.986 | S. cerevisiae deletion strains, locus YMR078C, strain ctf18, hits give low values 0.999 | S. cerevisiae deletion strains, locus YMR223W, strain ubp8, hits give low values 1.03 | [12] 0.978 and 0.977 | S. cerevisiae deletion strains, locus YMR307W, strain GAS1, hits give low values 1.12 and 0.988 | S. cerevisiae deletion strains, locus YNL067W, strain RPL9B, hits give low values 0.972 | S. cerevisiae deletion strains, locus YNL128W, strain TEP1, hits give low values 1.01 | [13] 0.971 and 1.03 | S. cerevisiae deletion strains, locus YNL175C, strain NOP13, hits give low values 1 | S. cerevisiae deletion strains, locus YNL183C, strain NPR1, hits give low values 0.959 | S. cerevisiae deletion strains, locus YNL197C, strain WHI3, hits give low values 0.988 | S. cerevisiae deletion strains, locus YNL224C, strain SQS1, hits give low values 0.98 | S. cerevisiae deletion strains, locus YNL233W, strain BNI4, hits give low values 0.98 | S. cerevisiae deletion strains, locus YNL250W, strain rad50, hits give low values 0.962 | S. cerevisiae deletion strains, locus YNL271C, strain bni1, hits give low values 0.977 | S. cerevisiae deletion strains, locus YNL298W, strain CLA4, hits give low values 0.981 | S. cerevisiae deletion strains, locus YNL307C, strain MCK1, hits give low values 0.975 | [14] 0.988 and 0.982 | S. cerevisiae deletion strains, locus YNR052C, strain pop2, hits give low values 0.995 | S. cerevisiae deletion strains, locus YOL006C, strain TOP1, hits give low values 0.776 | S. cerevisiae deletion strains, locus YOL012C, strain htz1 0.74 | S. cerevisiae deletion strains, locus YOL147C, strain pex11, hits give low values 0.982 | S. cerevisiae deletion strains, locus YOR061W, strain CKA2, hits give low values 0.996 | S. cerevisiae deletion strains, locus YOR069W, strain VPS5, hits give low values 0.996 | S. cerevisiae deletion strains, locus YOR083W, strain WHI5 (second series), hits give low values 0.915 | S. cerevisiae deletion strains, locus YOR136W, strain idh2, hits give low values 0.996 | S. cerevisiae deletion strains, locus YOR144C, strain elg1, hits give low values 0.996 | S. cerevisiae deletion strains, locus YOR184W, strain ser1, hits give low values 0.953 | S. cerevisiae deletion strains, locus YOR231W, strain MKK1, hits give low values 0.989 | S. cerevisiae deletion strains, locus YOR316C, strain cot1, hits give low values 0.979 | [15] 1.03 | [16] 0.997 | S. cerevisiae deletion strains, locus YPL256C, strain CLN2, hits give low values 0.974 | S. cerevisiae deletion strains, locus YPR119W, strain clb2, hits give low values 0.979 | S. cerevisiae deletion strains, locus YPR141C, strain kar3, hits give low values 0.991 | S. cerevisiae deletion strains, locus YPR163C, strain tif3, hits give low values 0.984 | S. cerevisiae deletion strains, locus YPR167C, strain met16, hits give low values 0.982 | S. cerevisiae deletion strains, strain wtn01, hits give low values 0.993 | [17] 1.01
